# HT1080NT lethal: kills 2HG-producing HT-1080-NT fibrosarcoma cells. HT-1080-NT fibrosarcoma viability, CellTiter-Glo ATP luminescence, 48 h. Potency, µM (top dose mostly 46.1 µM), most hits filed as cytotoxic. 360,000 tested, 1.6% active. AID 686970;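 further: NT is the 2HG producing partner of a matched IDH1 knockdown line; nearly all actives have a fitted effect of over 55% in size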
#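 HT-1080-NT; 750 cells/well; 5% FBS RPMI; 48 h compound, 37 degrees C; CellTiter-Glo luminescence; curve fitting and curve-class assignment.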
# MCF10A rerep: induces DNA re-replication in MCF 10a normal breast cells. Potency, µM (doses to about 46.1 µM), hits mostly activators. AID 624296. MCF 10A DNA re-replication, Hoechst nuclear intensity, 48 h. 350,000 tested, 2.9% active; further: nearly all actives have a fitted effect of over 50% in size
# KB-3-1 cytotox: KB-3-1 parental cell cytotoxicity; KB-3-1 viability, CellTiter-Glo ATP luminescence, 72 h; Potency, µM (doses to about 46.1 µM), usual class: cytotoxic; 400,000 tested, 1.4% active; further: nearly all actives have a fitted effect of over 60% in size
#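 Luminescent ATP read-out (CellTiter-Glo) measures survival of drug-naive KB-3-1 cells after 72 h compound exposure at 37 °C. Titration series was screened from lowest to highest concentration, with DMSO vehicle plates as background controls.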
# KB-V1 cytotox: KB-V1 MDR subline cytotoxicity. Potency, µM (top dose mostly 46.1 µM), hits mostly cytotoxic. 400,000 tested, 3.4% active. KB-V1 MDR cells viability, CellTiter-Glo, 72 h. AID 1347076; further: nearly all actives have a fitted effect of over 60% in size
#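 Cells of the MDR subline KB-V1 are plated, dosed with compound at multiple concentrations, and incubated 72 h at 37 degrees C; CellTiter-Glo is then added and luminescence read after 10 min.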
# HT1080 IDH1KD tx: toxicity to HT-1080 IDH1 knockdown cells (counter line); HT-1080 IDH1 knockdown viability, ATP luminescence, 48 h; Potency, µM (titrated, usually from 46.1 µM), usual class: cytotoxic; 360,000 tested, 2% active
#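 Using the IDH1-knockdown HT-1080 line run in the same batch and compound series as the NT line, viability after 48 h at 37 °C was determined by CellTiter-Glo luminescence and expressed as % activity.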
# SW480 rereplic: DNA re-replication induction in SW480 cells; SW480 DNA re-replication, Hoechst DNA content imaging, 48 h; Potency, µM (series often up to 46.1 µM), usual class: activators; 340,000 tested, 1.8% active; further: nearly all actives have a fitted effect of over 55% in size
#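 Quantitative HTS format with DMSO vehicle controls; 48 hr drug incubation at 37 C, then 40 min Hoechst staining and scanning imager measurement at 405 nm excitation.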
# Hits are given with their value; 0 = inactive; ? = inconclusive; - = no result shown; [ ] = remark or other dose. A selection: hits, their analogues and other compounds. The true share with any hit is near 7.9%. The call rests on the fitted dose curve; in most records, active means well fitted curve in the direction sought with a large enough effect; inconclusive means small, poorly fitted or top-dose-only effect, or another doubt; inactive means no such curve, though single readings can be large; an effect the other way counts as inactive or inconclusive.
SMILES,HT1080NT lethal,MCF10A rerep,KB-3-1 cytotox,KB-V1 cytotox,HT1080 IDH1KD tx,SW480 rereplic
Cc1ccc(-c2cccc(C(=O)NCCc3ccccc3)n2)c2ccccc12,0,0,0,0,0,?
Nc1cc(=O)n(Cc2ccccc2)c(=O)n1-c1ccc(Cl)cc1,0,0,0,0,0,0
CCCOc1ccc2oc(=O)c3c(c2c1)CCCN3C(=O)CN1CCN(c2ncccn2)CC1,0,0,0,0,0,0
Clc1ccc(-c2c[n+](Cc3ccc(Cl)cc3Cl)c3n2CCCCC3)cc1,8.2µM,0,?,0,16µM,0
O=C1CSCc2nc3ccccc3n21,0,0,0,0,0,0
COC(=O)c1sc(N2C(=O)C(O)=C(C(=O)c3ccc(C)o3)C2c2ccco2)nc1C (stereo unspecified),0,0,0,?,0,0
O=C1CN(C(=O)c2ccc(Cl)c(S(=O)(=O)N3CCc4ccccc43)c2)c2ccccc2N1,7.3µM,?,?,?,?,?
N#CCC1c2ccccc2CCN1C(=O)Nc1ccc(C(F)(F)F)cc1 (stereo unspecified),?,0,0,0,?,0
COc1ccc(Cc2nc3ccc(C(=O)NC4CCOC4)cc3o2)cc1 (stereo unspecified),0,0,0,0,0,0
Cc1c(C(=O)NCc2ccccc2Cl)sc2ncnc(N(C)C3CCCCC3)c12,-,-,21µM,?,-,-
C[C@H]1CCCCO[C@H](CN(C)C(=O)C2CCCCC2)[C@@H](C)CN([C@@H](C)CO)C(=O)c2cc(NC(=O)NC3CCCCC3)ccc2O1,0,-,0,?,0,-
Cn1cccc1C(C(=O)NC1CCCCC1)N(C(=O)Cc1cccs1)C1CC1 (stereo unspecified),0,0,0,6.5µM,0,0
CCOc1ccc(-n2c(-c3ccc(OC)cc3)c[n+]3c2CCCCC3)cc1,?,0,2.1µM,0,3.7µM,?
OCC1(Cc2ccccc2)CCN(Cc2cnc(-c3cccc4ccccc34)nc2)CC1,0,?,0,0,0,0
COc1ccc2[nH]c(-c3ccc(C)cc3)cc(=O)c2c1,?,?,9.2µM,?,23µM,?
COc1cc(NC(=O)C2CC2C)c(C(=O)O)cc1OC (stereo unspecified),0,0,0,?,0,0
Cc1cccc(CC(=O)Nc2cccnc2)c1,0,0,0,0,0,0
COc1ccc(Nc2oc(-c3ccccc3)nc2C#N)cc1,0,0,0,?,0,0
CCOC(=O)C1=C(C)OC(N)=C(C#N)C1c1cc(SCC)oc1C (stereo unspecified),0,?,0,0,0,0[1.84 µM]
CC(=O)Nc1nc(CC(C)C)cc2c1c(=O)oc1ccccc12,0,0,0,0,0,0
Cc1ccc2nc(N(CCN(C)C)C(=O)/C=C/c3cccs3)sc2c1,0,25.9µM,0,0,?,?
O=C(c1c[nH]c2ccccc12)C(Cl)c1ccccc1 (stereo unspecified),0,23µM,0,?,?,?
CC(C)COc1ccc(C(=O)Nc2sc3c(c2C(=O)O)CC(C)(C)OC3)cc1,?,?,8.2µM,0,0,0
Cc1cc(CCNC=O)c(C)c2c1sc1ccccc12,0,?,16.4µM,16.4µM,0,0
CCCCC(=NCCc1c(C)[nH]c2ccccc12)C1=C(O)CC(c2ccccc2)CC1=O (stereo unspecified),?,8.2µM,13µM,9.2µM,9.2µM,10µM
SMILES,HT1080NT lethal,MCF10A rerep,KB-3-1 cytotox,KB-V1 cytotox,HT1080 IDH1KD tx,SW480 rereplic
O=C(O)CCc1ccc(-c2ccc(Br)cc2)n1-c1ccccc1O,-,-,0,0,-,-
CN1CCN(c2ccccc2NC(=O)c2ccc(-c3cccc([N+](=O)[O-])c3)o2)CC1,0,?,0,0,0,?
Cc1cc(NC(=O)/C=C/c2cccc(Cl)c2)n(-c2nc3ccccc3[nH]2)n1,0,20.6µM,?,?,0,?
O=C(c1cccc(N2C(=O)C3CC=CCC3C2=O)c1)N1CCN(c2ccccc2)CC1 (stereo unspecified),0,0,0,23.1µM,0,0
O=C(Nc1ccc(S(=O)(=O)N2CCc3ccccc32)cc1)c1ccc2c(c1)OCO2,?,0,0,5.2µM,?,0
Clc1ccc(C(c2nnnn2C2CCCC2)N2CCN(Cc3ccncc3)CC2)cc1 (stereo unspecified),0,0,0,0,0,0
Cc1ccc(Cl)cc1NC(=O)CSc1nncn1-c1ccccn1,0,0,0,0,0,0
Cc1noc(/C=C/N(C)C)c1S(=O)(=O)N1CCCC(C(=O)NCc2ccc(Cl)cc2)C1 (stereo unspecified),0,?,0,?,?,0
CCCC(=O)NNc1c2ccccc2nc2ccccc12,0,0,0,16µM,0,0
O=C(CSc1nnc(-c2ccncc2)o1)Nc1cccc(F)c1,0,0,0,0,0,0
CC(C)(C)C1CCC(=NNc2nc3ccccc3[nH]2)CC1 (stereo unspecified),0,0,0,0,?,16µM
O=C(NCCCn1ccnc1)c1ccc(NS(=O)(=O)c2cccc([N+](=O)[O-])c2)cc1,0,0,0,0,0,0
COc1ccccc1NC(=O)c1cnc(Nc2ccccc2OC)c2ccccc12,3.7µM,?,18µM,9.2µM,?,2.8µM
Cc1ccc(S(=O)(=O)NCC(=O)OCC(=O)NCCc2ccccc2)cc1,0,0,0,0,0,0
CCOc1ccc(S(=O)(=O)NCc2ccncc2)cc1NC(=O)c1ccccc1,3.7µM,?,0.58µM,?,23µM,0
COc1ccc2c(c1)OC(=O)CC2c1cc(OC)c(OC)c(OC)c1 (stereo unspecified),?,?,?,0,15µM,?
COc1cc(/C=N/NS(=O)(=O)c2ccc(C)c([N+](=O)[O-])c2)ccc1O,0,0,0,0,0,?
O=C(Nc1ccccc1N1CCCCC1)c1ccc(-c2ccc(Cl)cc2)o1,2.06µM,?,8.2µM,20.6µM,2.06µM,2.91µM
O=C(C[C@H]1C[C@H](C(=O)N2CCOCC2)[C@@]2(CCC3CCCC3)c3[nH]c4cc(-c5ccco5)ccc4c3CCN2C1=O)NCCN1CCOCC1,0,?,?,0,?,?
Nc1nnn(CC(=O)N/N=C/c2ccncc2)n1,0,0,0,?,0,0
C=CCOc1c(Br)cc(C2C3=C(CCCC3=O)N(C)C3=C2C(=O)CCC3)cc1OCC,0,0,0,0,0,23.1µM
CC(C)c1nnc(N2C(=O)c3oc4ccccc4c(=O)c3C2c2ccco2)s1 (stereo unspecified),0,0,?,?,0[9.24 µM],0
CCOc1ccc(-c2nc(N)ncc2-c2ccc(OC)cc2)c(O)c1,0,0,?,7.31µM,0,?
CCc1cc(=O)oc2cc(C)c(CN3CCCCC3)c(O)c12,0,0,0,16µM,0,0
CCOc1ccccc1NC(=O)c1nc[nH]c1C(=O)Nc1ccccc1OCC,0,?,?,0,0,20.6µM
CCOc1cc(S(=O)(=O)Nc2ccc(CC)cc2)ccc1Cl,?,?,?,15µM,?,0
CC(=O)NC1=CC(=O)c2nonc2C1=O,-,-,5.2µM,0,-,-
CC(=O)Nc1cccc(Oc2ncnc3scc(-c4ccc(C(C)C)cc4)c23)c1,?,23µM,?,21µM,?,?
O=C(Nc1cccc(C(=O)N2CCCCC2)c1)C1CCC1,0,0,0,0,0,0
Cc1cccc2nc(CSc3nnnn3-c3ccccc3)cn12,0,0,0,0,0,?
